# Data reported in ChEMBL document CHEMBL3988442, “University of Dundee, Small-Polar-MMV Screening Library” (2021).
# Among all 53,000 compounds or so, about 900 (1.7%) showed an effect of 50% or more. The sample holds strong results, similar compounds and a random draw of the others, so the mix is not that of the screen.
# Test system: Mycobacterium tuberculosis
# Test: Cornell - Phenotypic assay to identify agents that inhibit growth of Mycobacterium tuberculosis
# Format: functional
# Design: scale not given: direction of the effect not stated beside the values
# Details: 10 mM as filed; unlikely as a test dose
row,SMILES,Percent Effect [%]
1,CCc1ncc(C(=O)N(C)C(C)c2ccc3c(c2)OCCO3)cn1 (configuration not stated),-2.31
2,Cn1ncc(NC(=O)c2noc3c2CCCC3)c1C(=O)N1CCCCC1,1.181
3,Cc1nnc(C2CCN(c3ccc(F)cc3)CC2)o1,0.33
4,CC(=O)c1cccc(NC(=O)Cn2nc(-c3cccs3)oc2=O)c1,-19.71
5,Cc1noc(NC(=O)c2ccc(C#N)cc2)n1,13.91
6,CC(C)C[C@H](N)COc1cccc(F)c1Oc1ccccc1,5.347
7,CCc1nc(CN(C)C(=O)c2cc(CN(CC)CC)c(CC)o2)no1,11.36
8,CCCn1cc(-c2cc(-c3c[nH]cn3)c(C#N)c(N)n2)c(C)n1,4.241
9,Cc1nc([C@@H]2C[C@@H]3CCN(C(=O)Cc4cccs4)C[C@H]3O2)no1,53.11
10,Cc1cc(O)cc(=O)n1CCCC(=O)Nc1n[nH]c2cccc(F)c12,103.9
11,Cc1ccc(N2CCCN(C(=O)c3n[nH]c4c3CCC4)CC2)nn1,19.39
12,Fc1ccc(C(NCc2nnc(-c3ccco3)o2)C2CCC2)cc1 (configuration not stated),56.57
13,Cc1oncc1C(=O)N1CCOCC2(CCN(c3ccccn3)C2)C1.O=C(O)C(F)(F)F (configuration not stated),-11.19
14,O=C(O)c1cccn1-c1ccc2c(c1)OCCO2,28.73
15,Cc1cc(C)nc(C2CCCN2C(=O)c2cnccn2)n1 (configuration not stated),-1.129
16,Cc1nn(C)c(C)c1C1CCCN1CCCC#N (configuration not stated),-3.092
17,CN(CC(=O)NC1(C)CCS(=O)(=O)C1)Cc1ccc(Br)cc1 (configuration not stated),-6.576
18,CC(C)c1nc(S(=O)(=O)Nc2ccnn2C2CCCC2)c[nH]1,106.1
19,COc1ccc(CNC(Cc2ccsc2)c2ccc(C)cn2)c(OC)c1 (configuration not stated),18.63
20,CC(=O)NCCC1CCCCN1S(=O)(=O)c1cccc(Cl)c1 (configuration not stated),-47.8
21,CS(=O)(=O)N1CCN(Cc2ccc(F)cc2Br)CC1,31.68
22,CCC[C@H]1CN(c2nc(CO)cs2)C[C@@H]1NC(=O)C1CCC1,52.87
23,CCS(=O)(=O)N1C[C@@H](C(=O)NC(C)C)[C@@]2(Cc3ccccc3C(=O)N2)C1,50.91

row,SMILES,Percent Effect [%]
1,COc1cccc(OC2CN(C(=O)c3ccnc(OC)c3)C2)c1,17.3
2,CC(Nc1ncnc2c1CCNC2)c1ccc(C(C)(C)C)cc1 (configuration not stated),24.62
3,CNC(=O)c1cn[nH]c1C1CCN(Cc2cn(C)nc2C)C1 (configuration not stated),-22.18
4,COc1ccc2c(c1)OCC(Cc1ccc(N)nc1C)C2 (configuration not stated),38.23
5,CN1C[C@@H](C(=O)NCC(F)(F)F)[C@@]2(CCc3ccccc3C(=O)N2)C1,4.729
6,O=C(Nc1cccnc1-n1cc(Br)cn1)C1CCCC1,-1.816
7,CC(=O)N1CCC(c2nccnc2-c2ccc(C(=O)O)cc2)CC1,-19.35
8,Cc1cnc(N2CCC3(CC(=O)N(Cc4csc(C)n4)C3)C2)nc1.O=C(O)C(F)(F)F (configuration not stated),10.64
9,O=C(Nc1cnc(Oc2ccccc2)nc1)C1CC1,23.36
10,COc1ccc(CN2CC(=O)N(c3ccc(C)cc3)CC2C)cc1O (configuration not stated),5.464
11,COc1cc(CN2CCCC2)ccc1OC12CCCN(CC1)C2 (configuration not stated),6.74
12,CC(C)c1cc(CN(C)C(=O)CN2CCNC2=O)no1,-1.518
13,CCS(=O)(=O)N1CCc2ccc(NC(=O)Nc3cccc(C)c3)cc21,35.62
14,O=C(Nc1cccc(F)c1)NC1CCN(Cc2ccncc2)CC1,26.05
15,c1ccc(COc2ccccc2NC2CCOCC2)nc1,50.88
16,O=C(CN1CCc2sccc2C1)Nc1ccnc2ccnn12,105.2
17,Cc1nn(CCCNC(=O)C2CCN(S(C)(=O)=O)CC2)cc1Cl,12.8
18,CN(C)c1ncc(C2Nc3cc(Cl)ccc3C3=NCCCN32)cn1.Cl (configuration not stated),8.449
19,C1CCN(CCN2CCCCC2C2OCCO2)CC1 (configuration not stated),10.52
20,CNc1cncc(C2CCCN2C(=O)CCn2ccnc2)n1 (configuration not stated),-11.08
21,Cc1occc1-c1nc(NC2CCCC2)ncc1-c1ccccn1,85.8
22,COCCC(=O)N1Cc2nc3c(C)c(-c4cccs4)nn3c(O)c2C1,39.74
23,Fc1cccc(NCc2ncc[nH]2)c1,35.73

row,SMILES,Percent Effect [%]
1,COc1ccc(CN2CCC(CO)(Cc3ccc(Cl)cc3)CC2)c(O)c1,23.78
2,CC(C)c1ccc(CN[C@@H]2COC[C@H]2c2ccc(F)cc2)cc1,38.02
3,Cc1cc(NC(=O)NCc2nncn2C)ccc1OC(C)C,-0.4289
4,CCOc1cccc2c1OCC(C(=O)NS(=O)(=O)Cc1ccccc1)=C2,106.8
5,O=C(c1ccncc1)N1CCc2[nH]nc(Nc3ccccc3)c2C1,-24.78
6,Cc1ccccc1C1CCCN1Cc1ccc(S(=O)(=O)N(C)C)o1 (configuration not stated),23.54
7,Cc1cc(C)n(C2CN(CC(=O)N(C)Cc3ccco3)C2)n1,-1.246
8,O=C(Nc1ccccc1)c1ccc(NCc2ccncc2)nn1,71.71
9,CCCc1nnnn1CC(=O)NCc1cccc(C)c1,14.77
10,Cc1c(C(=O)NC(C)C(C)C)nnn1-c1cccc2c1CCN(C)C2 (configuration not stated),4.546
11,O=C(NCC1CCOC1)c1cc(-c2ccc(Cl)cc2)n[nH]1 (configuration not stated),-7.527
12,Cc1ccccc1CN1CCCN(C(=O)c2ccn(C)c(=O)c2)CC1,-39.51
13,O=C(O)CC(O)(CC(=O)O)C(=O)O.O[C@@]1(c2ccccn2)CC[C@H]2CN(Cc3cccc(Cl)c3Cl)C[C@H]21,3.215
14,CC(C)c1cc(=O)[nH]c(-n2nc(C3CC3)cc2N)n1,108.3
15,CNCC(=O)N1CCC(c2cccc(Oc3ccccc3)n2)CC1,5.467
16,N[C@@H](Cc1ccccc1)c1nnc(S(=O)(=O)Cc2ccccc2)o1,-19.29
17,CC(=O)c1ccn(CC(=O)Nc2nn(CC3CC3)c3ccccc23)n1,23.92
18,CC(=O)Nc1nccn1Cc1ccccc1Cl,15.67
19,Cc1nonc1CNC(=O)C(C)Oc1ccccc1F (configuration not stated),47.11
20,Cc1ncc(-c2ccccn2)c(CCNC(=O)C2CCCC2)n1,-18.28
21,Cc1ccc(-c2cc(N)c(=O)n(CC(=O)NCC3CC3)n2)s1,90.74
